# In PMC5540273 (PLoS ONE, 2017):
# Read-outs that look alike come from different tables or passages of the source.
# Key:
# [1] = test system: GRK7; conditions: concentration: 1 μM, replicates: in singlicate; n = 1
# [2] = test system: GSK3A; conditions: concentration: 1 μM, replicates: in singlicate; n = 1
# [3] = test system: GSK3B; conditions: n = 1
# [4] = test system: T1, HASPIN; conditions: concentration: 1 μM, replicates: in singlicate; n = 1
# T1 construct: gene GSG2
# [5] = test system: HCK; conditions: concentration: 1 μM, replicates: in singlicate; n = 1
# [6] = test system: HIPK1; conditions: concentration: 1 μM, replicates: in singlicate; n = 1
# [7] = test system: HIPK2; conditions: concentration: 1 μM, replicates: in singlicate; n = 1
# [8] = test system: HIPK3; conditions: concentration: 1 μM, replicates: in singlicate; n = 1
# [9] = test system: HIPK4; conditions: concentration: 1 μM, replicates: in singlicate; n = 1
# [10] = test system: HPK1; conditions: concentration: 1 μM, replicates: in singlicate; n = 1
# [11] = test system: HUNK; conditions: concentration: 1 μM, replicates: in singlicate; n = 1
# [12] = test system: ICK; conditions: concentration: 1 μM, replicates: in singlicate; n = 1
# [13] = test system: IGF1R; conditions: concentration: 1 μM, replicates: in singlicate; n = 1
# [14] = test system: T2, IKK-alpha; conditions: concentration: 1 μM, replicates: in singlicate; n = 1
# T2 construct: gene CHUK
# [15] = test system: T3, IKK-beta; conditions: concentration: 1 μM, replicates: in singlicate; n = 1
# T3 construct: gene IKBKB
# [16] = test system: T4, IKK-epsilon; conditions: concentration: 1 μM, replicates: in singlicate; n = 1
# T4 construct: gene IKBKE
# [17] = test system: INSRR; conditions: concentration: 1 μM, replicates: in singlicate; n = 1
# [18] = test system: INSR; conditions: concentration: 1 μM, replicates: in singlicate; n = 1
# [19] = test system: IRAK1; conditions: concentration: 1 μM, replicates: in singlicate; n = 1
# [20] = test system: IRAK3; conditions: concentration: 1 μM, replicates: in singlicate; n = 1
# [21] = concentration: 1 μM, replicates: in singlicate
# 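Note: KINOMEscan kinase panel screen.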
structure (smiles),measurement,setting,value
O=S(=O)(c1ccc(-c2ccnc3[nH]ccc23)cc1)N1CCCC1 [GSK846226],%Inh,[1],0%
same,%Inh,[2],15%
same,%Inh,[3]; [21],16%
same,%Inh,[4],12%
same,%Inh,[5],0%
same,%Inh,[6],45%
same,%Inh,[7],0%
same,%Inh,[8],48%
same,%Inh,[9],23%
same,%Inh,[10],25%
same,%Inh,[11],0%
same,%Inh,[12],0%
same,%Inh,[13],0%
same,%Inh,[14],29%
same,%Inh,[15],94.3%
same,%Inh,[16],31%
same,%Inh,[17],0%
same,%Inh,[18],0%
same,%Inh,[19],8%
same,%Inh,[20],22%
Cl.c1ccc(-c2n[nH]cc2-c2ccnc(-c3ccc(CN4CCOCC4)cc3)c2)nc1 [GW776245],%Inh,[1],0%
same,%Inh,[2],0%
same,%Inh,[3]; [21],0%
same,%Inh,[4],0%
same,%Inh,[5],13%
same,%Inh,[6],54%
same,%Inh,[7],0%
same,%Inh,[8],0%
same,%Inh,[9],17%
same,%Inh,[10],64%
same,%Inh,[11],2%
same,%Inh,[12],0%
same,%Inh,[13],0%
same,%Inh,[14],0%
same,%Inh,[15],0%
same,%Inh,[16],0%
same,%Inh,[17],0%
same,%Inh,[18],0%
same,%Inh,[19],0%
same,%Inh,[20],0%
COc1ccccc1-c1ccc2c(NC(=O)C3CC3)n[nH]c2n1 [SB-711239],%Inh,[1],0%
same,%Inh,[2],6%
same,%Inh,[3]; 1 µM,0%
same,%Inh,[4],41%
same,%Inh,[5],0%
same,%Inh,[6],0%
same,%Inh,[7],0%
same,%Inh,[8],1%
same,%Inh,[9],0%
same,%Inh,[10],41%
same,%Inh,[11],16%
same,%Inh,[12],0%
same,%Inh,[13],0%
same,%Inh,[14],64%
same,%Inh,[15],0%
same,%Inh,[16],24%
same,%Inh,[17],1%
same,%Inh,[18],0%
same,%Inh,[19],15%
same,%Inh,[20],9%
CC(C)(C)c1ccc(C(=O)Nc2cn3cc(-c4cccnc4)ccc3n2)cc1,%Inh,[1],24%
same,%Inh,[2],16%
same,%Inh,[3]; [21],5%
same,%Inh,[4],0%
same,%Inh,[5],44%
same,%Inh,[6],52%
same,%Inh,[7],27%
same,%Inh,[8],25%
same,%Inh,[9],15%
same,%Inh,[10],11%
same,%Inh,[11],0%
same,%Inh,[12],0%
same,%Inh,[13],0%
same,%Inh,[14],21%
same,%Inh,[15],27%
same,%Inh,[16],11%
same,%Inh,[17],7%
same,%Inh,[18],0%
same,%Inh,[19],41%
same,%Inh,[20],30%
Cc1cc(-c2ccc3c(c2)CC[C@@H](N[C@@H](C)c2ccccc2)C3)cnc1N.Cl [GW412617],%Inh,[1],0%
same,%Inh,[2],0%
same,%Inh,[3]; [21],6%
same,%Inh,[4],0%
same,%Inh,[5],0%
same,%Inh,[6],0%
same,%Inh,[7],6%
same,%Inh,[8],12%
same,%Inh,[9],6%
same,%Inh,[10],55%
same,%Inh,[11],0%
same,%Inh,[12],0%
same,%Inh,[13],0%
same,%Inh,[14],0%
same,%Inh,[15],0%
same,%Inh,[16],0%
same,%Inh,[17],31%
same,%Inh,[18],17%
same,%Inh,[19],76%
same,%Inh,[20],2%
Cl.NC(=O)c1cccc(Nc2nccc(Nc3ccc(Oc4cccc(Cl)c4)c(Cl)c3)n2)c1 [GW659008],%Inh,[1],0%
same,%Inh,[2],0%
same,%Inh,[3]; [21],0%
same,%Inh,[4],0%
same,%Inh,[5],72%
same,%Inh,[6],0%
same,%Inh,[7],0%
same,%Inh,[8],0%
same,%Inh,[9],0%
same,%Inh,[10],37%
same,%Inh,[11],0%
same,%Inh,[12],85%
same,%Inh,[13],14%
same,%Inh,[14],3%
same,%Inh,[15],5%
same,%Inh,[16],0%
same,%Inh,[17],12%
same,%Inh,[18],6%
same,%Inh,[19],0%
same,%Inh,[20],50%
O=C1NC(=O)C(N2CCc3ccccc32)=C1c1ccccc1Cl [SB-373598],%Inh,[1],0%
same,%Inh,[2],4%
same,%Inh,[3]; 1 µM,27%
same,%Inh,[4],100%
same,%Inh,[5],0%
same,%Inh,[6],30%
same,%Inh,[7],24%
same,%Inh,[8],13%
same,%Inh,[9],12%
same,%Inh,[10],0%
same,%Inh,[11],13%
same,%Inh,[12],17%
same,%Inh,[13],29%
same,%Inh,[14],98.1%
same,%Inh,[15],20%
same,%Inh,[16],30%
same,%Inh,[17],2%
same,%Inh,[18],23%
same,%Inh,[19],0%
same,%Inh,[20],9%
Cn1ccc2ncnc(Oc3ccc(NC(=O)Nc4ccccc4)cc3)c21,%Inh,[1],0%
same,%Inh,[2],11%
same,%Inh,[3]; [21],0%
same,%Inh,[4],24%
same,%Inh,[5],0%
same,%Inh,[6],25%
same,%Inh,[7],17%
same,%Inh,[8],0%
same,%Inh,[9],5%
same,%Inh,[10],0%
same,%Inh,[11],0%
same,%Inh,[12],0%
same,%Inh,[13],0%
same,%Inh,[14],5%
same,%Inh,[15],0%
same,%Inh,[16],17%
same,%Inh,[17],0%
same,%Inh,[18],14%
same,%Inh,[19],7%
same,%Inh,[20],0%
CN(C)CCN(C)C(=O)c1cc(-c2ccncc2)c(-c2ccc(Cl)c(O)c2)o1.Cl.Cl [SB-710397],%Inh,[1],0%
same,%Inh,[2],0%
same,%Inh,[3]; [21],14%
same,%Inh,[4],53%
same,%Inh,[5],14%
same,%Inh,[6],0%
same,%Inh,[7],0%
same,%Inh,[8],16%
same,%Inh,[9],0%
same,%Inh,[10],46%
same,%Inh,[11],38%
same,%Inh,[12],10%
same,%Inh,[13],7%
same,%Inh,[14],44%
same,%Inh,[15],35%
same,%Inh,[16],34%
same,%Inh,[17],0%
same,%Inh,[18],0%
same,%Inh,[19],56%
same,%Inh,[20],0%
Cc1nnc(-c2ccc3occ(-c4ccc(S(C)=O)cc4)c3c2)[nH]1 (stereo not shown),%Inh,[1],6%
same,%Inh,[2],86%
same,%Inh,[3]; [21],75%
same,%Inh,[4],25%
same,%Inh,[5],0%
same,%Inh,[6],69%
same,%Inh,[7],84%
same,%Inh,[8],81%
same,%Inh,[9],36%
same,%Inh,[10],0%
same,%Inh,[11],0%
same,%Inh,[12],0%
same,%Inh,[13],0%
same,%Inh,[14],26%
same,%Inh,[15],20%
same,%Inh,[16],0%
same,%Inh,[17],0%
same,%Inh,[18],4%
same,%Inh,[19],0%
same,%Inh,[20],66%
CCCc1ccc(S(=O)(=O)NC2CCN(c3ccnc(Nc4ccc(F)cc4)n3)C2)cc1 (stereo not shown) [GSK1379715],%Inh,[1],0%
same,%Inh,[2],2%
same,%Inh,[3]; [21],21%
same,%Inh,[4],0%
same,%Inh,[5],0%
same,%Inh,[6],0%
same,%Inh,[7],0%
same,%Inh,[8],0%
same,%Inh,[9],0%
same,%Inh,[10],37%
same,%Inh,[11],5%
same,%Inh,[12],0%
same,%Inh,[13],0%
same,%Inh,[14],33%
same,%Inh,[15],36%
same,%Inh,[16],0%
same,%Inh,[17],0%
same,%Inh,[18],1%
same,%Inh,[19],36%
same,%Inh,[20],0%
